Tests used:
Experiment in all cases: DAPPL (digital affinity profiling via proximity ligation, sequencing); 10 mM Tris-HCl pH 7.5, 50 mM NaCl, 1 mM DTT, 4% glycerol, room temperature, 30 min; GST-TFs on glutathione beads, 16-mer random dsDNA library, 0.1% formaldehyde crosslink after washing; high values mean tight binding
[1] = molecular target: T1, FLI1 (Homo sapiens, UniProt Q01543 1-452); conditions: protein: recombinant; tags: N-terminal GST; dsDNA, one strand shown
T1 sequence: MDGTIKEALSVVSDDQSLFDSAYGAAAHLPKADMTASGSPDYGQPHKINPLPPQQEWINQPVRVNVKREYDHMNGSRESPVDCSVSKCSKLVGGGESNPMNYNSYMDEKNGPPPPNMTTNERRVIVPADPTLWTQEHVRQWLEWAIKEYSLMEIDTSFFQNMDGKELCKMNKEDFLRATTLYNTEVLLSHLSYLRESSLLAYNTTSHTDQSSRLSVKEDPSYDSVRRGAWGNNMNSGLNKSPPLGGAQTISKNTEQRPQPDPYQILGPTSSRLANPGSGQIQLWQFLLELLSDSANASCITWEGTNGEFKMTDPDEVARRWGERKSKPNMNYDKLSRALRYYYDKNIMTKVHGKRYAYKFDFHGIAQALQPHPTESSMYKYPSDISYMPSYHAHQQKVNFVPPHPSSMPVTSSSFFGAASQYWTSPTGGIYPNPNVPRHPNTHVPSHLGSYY
Procedure, shortened: (§1)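 The binding signal reported is, for every hexamer, its read frequency for a factor over its read frequency for the tag-only sample. Reads came from pools of yeast-expressed, GST-fused human transcription factors on glutathione beads, barcoded with DNA and mixed with that sample, which were incubated with 200 nmole of a random double-stranded 16-mer DNA library in Tris/NaCl/DTT/glycerol buffer at room temperature for 30 min. After washing, the pools were crosslinked with 0.1% formaldehyde, proximity-ligated with BsaI/T4 ligase for 1 h at 37 °C, PCR-amplified and sequenced on an Illumina NextSeq500.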

[2] = molecular target: T2, ELK1 (Homo sapiens, UniProt P19419 1-428); conditions: protein: recombinant; tags: N-terminal GST; dsDNA, one strand shown
T2 sequence: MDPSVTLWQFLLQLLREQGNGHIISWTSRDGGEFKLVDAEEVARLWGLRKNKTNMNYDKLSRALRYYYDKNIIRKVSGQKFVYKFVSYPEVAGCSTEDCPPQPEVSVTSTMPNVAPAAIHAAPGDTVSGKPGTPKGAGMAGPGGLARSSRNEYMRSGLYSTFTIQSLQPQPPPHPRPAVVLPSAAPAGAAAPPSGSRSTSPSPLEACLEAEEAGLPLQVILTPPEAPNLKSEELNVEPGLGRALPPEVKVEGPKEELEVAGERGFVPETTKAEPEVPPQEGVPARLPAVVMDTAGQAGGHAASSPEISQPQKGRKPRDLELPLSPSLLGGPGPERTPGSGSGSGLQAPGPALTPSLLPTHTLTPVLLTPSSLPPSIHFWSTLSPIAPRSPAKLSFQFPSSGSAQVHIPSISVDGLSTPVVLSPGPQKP
Procedure, shortened: as §1

[3] = molecular target: T3, GABPA (Homo sapiens, UniProt Q06546 1-454); conditions: protein: recombinant; tags: N-terminal GST; dsDNA, one strand shown
T3 sequence: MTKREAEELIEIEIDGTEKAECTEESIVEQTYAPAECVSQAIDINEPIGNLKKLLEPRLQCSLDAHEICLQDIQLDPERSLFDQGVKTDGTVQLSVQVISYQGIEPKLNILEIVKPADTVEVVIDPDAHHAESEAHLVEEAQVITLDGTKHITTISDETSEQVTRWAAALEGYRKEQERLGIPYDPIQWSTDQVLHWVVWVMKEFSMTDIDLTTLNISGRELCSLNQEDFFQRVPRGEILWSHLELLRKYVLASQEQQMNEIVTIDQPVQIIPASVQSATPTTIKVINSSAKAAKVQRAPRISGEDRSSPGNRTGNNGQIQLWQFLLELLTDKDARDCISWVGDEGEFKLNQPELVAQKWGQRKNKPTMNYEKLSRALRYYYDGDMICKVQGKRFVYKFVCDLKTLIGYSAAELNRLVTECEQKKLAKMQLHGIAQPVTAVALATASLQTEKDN
Procedure, shortened: as §1

[4] = molecular target: ELF1 (Homo sapiens, UniProt P32519 1-619); conditions: protein: recombinant; tags: N-terminal GST; dsDNA, one strand shown
Procedure, shortened: as §1

[5] = molecular target: T4, EHF (Homo sapiens, UniProt Q9NZC4 1-300); conditions: protein: recombinant; tags: N-terminal GST; dsDNA, one strand shown
T4 sequence: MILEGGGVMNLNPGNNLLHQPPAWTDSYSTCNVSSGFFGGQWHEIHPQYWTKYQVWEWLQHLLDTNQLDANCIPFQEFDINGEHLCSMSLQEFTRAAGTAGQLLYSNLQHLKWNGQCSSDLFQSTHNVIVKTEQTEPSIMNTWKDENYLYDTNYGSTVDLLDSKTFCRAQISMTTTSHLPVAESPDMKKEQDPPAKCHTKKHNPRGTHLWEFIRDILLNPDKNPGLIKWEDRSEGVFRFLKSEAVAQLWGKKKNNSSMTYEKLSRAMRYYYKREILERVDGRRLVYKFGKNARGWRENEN
Procedure, shortened: as §1

[6] = molecular target: SPI1 (Homo sapiens, UniProt P17947 1-270); conditions: protein: recombinant; tags: N-terminal GST; dsDNA, one strand shown
Procedure, shortened: as §1

[7] = molecular target: SPIB (Homo sapiens, UniProt Q01892 1-262); conditions: protein: recombinant; tags: N-terminal GST; dsDNA, one strand shown
Procedure, shortened: as §1

[8] = molecular target: T5, ELK3 (Homo sapiens, UniProt P41970 1-407); conditions: protein: recombinant; tags: N-terminal GST; dsDNA, one strand shown
T5 sequence: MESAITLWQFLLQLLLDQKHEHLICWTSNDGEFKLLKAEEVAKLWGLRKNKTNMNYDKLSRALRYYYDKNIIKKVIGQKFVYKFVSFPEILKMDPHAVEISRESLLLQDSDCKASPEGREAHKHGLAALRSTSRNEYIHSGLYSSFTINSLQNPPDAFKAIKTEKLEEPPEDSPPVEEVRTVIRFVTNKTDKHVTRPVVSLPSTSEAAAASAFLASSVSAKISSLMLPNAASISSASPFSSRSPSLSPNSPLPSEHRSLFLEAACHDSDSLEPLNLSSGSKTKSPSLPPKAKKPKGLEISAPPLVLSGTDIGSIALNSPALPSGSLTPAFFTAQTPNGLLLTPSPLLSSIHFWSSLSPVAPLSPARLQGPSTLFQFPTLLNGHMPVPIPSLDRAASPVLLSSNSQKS
Procedure, shortened: as §1

[9] = molecular target: ETV5 (Homo sapiens, UniProt P41161 1-510); conditions: protein: recombinant; tags: N-terminal GST; dsDNA, one strand shown
Procedure, shortened: as §1

[10] = molecular target: HSF1 (Homo sapiens, UniProt Q00613 1-529); conditions: protein: recombinant; tags: N-terminal GST; chain copies: 3; dsDNA, one strand shown
Procedure, shortened: as §1

[11] = molecular target: ELF4 (Homo sapiens, UniProt Q99607 1-663); conditions: protein: recombinant; tags: N-terminal GST; dsDNA, one strand shown
Procedure, shortened: as §1

[12] = molecular target: T6, ELK4 (Homo sapiens, UniProt P28324-2 1-405); conditions: protein: recombinant; tags: N-terminal GST; dsDNA, one strand shown
T6 sequence: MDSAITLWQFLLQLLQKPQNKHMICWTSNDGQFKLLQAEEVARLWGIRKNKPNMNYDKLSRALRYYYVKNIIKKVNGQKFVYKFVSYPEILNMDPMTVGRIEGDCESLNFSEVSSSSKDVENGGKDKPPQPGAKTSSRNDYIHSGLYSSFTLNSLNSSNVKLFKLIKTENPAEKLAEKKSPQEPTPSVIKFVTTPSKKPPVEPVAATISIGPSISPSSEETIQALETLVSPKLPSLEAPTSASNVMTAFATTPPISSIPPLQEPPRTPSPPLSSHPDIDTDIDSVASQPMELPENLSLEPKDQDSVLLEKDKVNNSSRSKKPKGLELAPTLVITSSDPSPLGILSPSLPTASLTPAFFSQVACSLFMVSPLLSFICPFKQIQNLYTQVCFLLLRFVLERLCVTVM
Procedure, shortened: as §1

[13] = molecular target: T7, ERG (Homo sapiens, UniProt P11308 1-479); conditions: protein: recombinant; tags: N-terminal GST; dsDNA, one strand shown
T7 sequence: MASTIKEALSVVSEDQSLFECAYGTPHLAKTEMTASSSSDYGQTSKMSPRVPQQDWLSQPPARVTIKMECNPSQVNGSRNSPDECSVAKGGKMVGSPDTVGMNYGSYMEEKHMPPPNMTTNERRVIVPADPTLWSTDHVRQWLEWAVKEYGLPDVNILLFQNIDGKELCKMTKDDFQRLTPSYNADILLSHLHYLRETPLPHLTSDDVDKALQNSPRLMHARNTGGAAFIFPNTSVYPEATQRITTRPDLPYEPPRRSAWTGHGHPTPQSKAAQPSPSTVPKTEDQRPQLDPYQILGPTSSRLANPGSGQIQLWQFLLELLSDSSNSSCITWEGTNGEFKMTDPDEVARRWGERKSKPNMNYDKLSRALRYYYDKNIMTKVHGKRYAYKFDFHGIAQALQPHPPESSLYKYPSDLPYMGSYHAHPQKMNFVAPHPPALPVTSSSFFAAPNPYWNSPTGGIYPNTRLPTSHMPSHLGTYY
Procedure, shortened: as §1

[14] = molecular target: T8, FEV (Homo sapiens, UniProt Q99581 1-238); conditions: protein: recombinant; tags: N-terminal GST; dsDNA, one strand shown
T8 sequence: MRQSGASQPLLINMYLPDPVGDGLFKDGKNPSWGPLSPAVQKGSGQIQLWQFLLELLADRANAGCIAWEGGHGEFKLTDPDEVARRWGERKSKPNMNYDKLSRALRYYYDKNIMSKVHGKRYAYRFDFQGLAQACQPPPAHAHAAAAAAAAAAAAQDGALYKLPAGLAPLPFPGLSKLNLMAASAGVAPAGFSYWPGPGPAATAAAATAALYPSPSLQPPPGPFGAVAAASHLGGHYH
Procedure, shortened: as §1

[15] = molecular target: T9, ELF3 (Homo sapiens, UniProt P78545 1-371); conditions: protein: recombinant; tags: N-terminal GST; dsDNA, one strand shown
T9 sequence: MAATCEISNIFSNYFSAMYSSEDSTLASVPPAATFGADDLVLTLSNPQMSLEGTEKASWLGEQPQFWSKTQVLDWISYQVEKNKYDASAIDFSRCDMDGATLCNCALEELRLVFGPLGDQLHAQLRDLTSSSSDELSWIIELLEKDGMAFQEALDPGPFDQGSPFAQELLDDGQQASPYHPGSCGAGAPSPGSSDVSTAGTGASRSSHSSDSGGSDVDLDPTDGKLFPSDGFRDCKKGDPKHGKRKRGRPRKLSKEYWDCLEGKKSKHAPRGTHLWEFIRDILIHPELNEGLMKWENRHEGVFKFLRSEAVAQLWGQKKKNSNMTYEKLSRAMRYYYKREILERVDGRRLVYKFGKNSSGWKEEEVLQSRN
Procedure, shortened: as §1

[16] = molecular target: ETV1 (Homo sapiens, UniProt P50549 1-477); conditions: protein: recombinant; tags: N-terminal GST; dsDNA, one strand shown
Procedure, shortened: as §1

Chain of ELF4 (Q99607 whole entry): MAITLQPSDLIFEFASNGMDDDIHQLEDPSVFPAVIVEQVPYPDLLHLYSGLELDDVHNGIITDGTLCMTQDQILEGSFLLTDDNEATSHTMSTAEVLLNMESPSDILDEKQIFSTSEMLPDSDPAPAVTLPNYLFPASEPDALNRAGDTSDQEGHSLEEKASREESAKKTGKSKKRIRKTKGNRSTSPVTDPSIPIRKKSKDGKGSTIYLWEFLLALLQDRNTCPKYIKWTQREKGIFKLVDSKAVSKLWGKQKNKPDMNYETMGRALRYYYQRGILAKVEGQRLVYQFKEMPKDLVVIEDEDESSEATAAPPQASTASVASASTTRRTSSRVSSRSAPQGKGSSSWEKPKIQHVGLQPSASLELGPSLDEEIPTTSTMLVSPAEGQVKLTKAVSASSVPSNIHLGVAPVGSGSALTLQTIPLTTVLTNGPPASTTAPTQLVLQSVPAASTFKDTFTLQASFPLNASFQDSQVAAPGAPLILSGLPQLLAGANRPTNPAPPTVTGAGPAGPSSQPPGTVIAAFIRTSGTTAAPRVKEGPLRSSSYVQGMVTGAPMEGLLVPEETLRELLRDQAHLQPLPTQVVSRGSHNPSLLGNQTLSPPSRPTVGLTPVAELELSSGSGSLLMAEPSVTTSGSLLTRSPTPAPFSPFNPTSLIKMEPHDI
Chain of HSF1 (Q00613 whole entry): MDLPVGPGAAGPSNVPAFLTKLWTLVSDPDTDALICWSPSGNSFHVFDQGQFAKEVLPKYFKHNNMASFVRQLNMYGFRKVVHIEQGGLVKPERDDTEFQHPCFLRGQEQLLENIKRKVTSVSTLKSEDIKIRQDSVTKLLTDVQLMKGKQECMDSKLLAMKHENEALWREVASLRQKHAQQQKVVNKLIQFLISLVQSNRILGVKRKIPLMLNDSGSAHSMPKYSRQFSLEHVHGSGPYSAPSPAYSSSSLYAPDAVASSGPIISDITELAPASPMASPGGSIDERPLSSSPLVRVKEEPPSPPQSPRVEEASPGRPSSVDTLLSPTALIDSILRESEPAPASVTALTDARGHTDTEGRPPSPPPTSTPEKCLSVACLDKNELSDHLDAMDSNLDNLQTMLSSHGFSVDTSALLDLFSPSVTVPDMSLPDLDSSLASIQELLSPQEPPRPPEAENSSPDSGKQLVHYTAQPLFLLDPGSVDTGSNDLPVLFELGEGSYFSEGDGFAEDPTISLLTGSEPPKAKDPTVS
Chain of SPIB (Q01892 whole entry): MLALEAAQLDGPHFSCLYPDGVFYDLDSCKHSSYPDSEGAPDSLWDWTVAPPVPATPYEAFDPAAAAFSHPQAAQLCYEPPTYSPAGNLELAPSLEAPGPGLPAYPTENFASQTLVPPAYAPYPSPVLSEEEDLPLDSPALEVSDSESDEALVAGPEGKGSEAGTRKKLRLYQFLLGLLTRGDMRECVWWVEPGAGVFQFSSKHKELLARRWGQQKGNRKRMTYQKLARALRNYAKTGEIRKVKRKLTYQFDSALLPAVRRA
Chain of ETV5 (P41161 whole entry): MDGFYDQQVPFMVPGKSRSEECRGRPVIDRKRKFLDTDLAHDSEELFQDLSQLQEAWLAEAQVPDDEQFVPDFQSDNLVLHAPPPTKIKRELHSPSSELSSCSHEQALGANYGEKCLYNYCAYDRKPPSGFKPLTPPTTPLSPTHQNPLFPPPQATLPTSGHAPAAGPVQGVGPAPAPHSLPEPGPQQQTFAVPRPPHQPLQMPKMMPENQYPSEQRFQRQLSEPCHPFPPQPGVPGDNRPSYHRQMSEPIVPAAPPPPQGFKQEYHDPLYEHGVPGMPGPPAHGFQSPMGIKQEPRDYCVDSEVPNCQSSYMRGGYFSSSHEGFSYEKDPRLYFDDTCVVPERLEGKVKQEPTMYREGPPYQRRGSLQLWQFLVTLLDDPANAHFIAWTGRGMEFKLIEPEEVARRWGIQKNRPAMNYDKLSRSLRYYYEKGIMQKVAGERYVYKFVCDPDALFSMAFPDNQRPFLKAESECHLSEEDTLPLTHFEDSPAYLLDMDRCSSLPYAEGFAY
Chain of ELF1 (P32519 whole entry): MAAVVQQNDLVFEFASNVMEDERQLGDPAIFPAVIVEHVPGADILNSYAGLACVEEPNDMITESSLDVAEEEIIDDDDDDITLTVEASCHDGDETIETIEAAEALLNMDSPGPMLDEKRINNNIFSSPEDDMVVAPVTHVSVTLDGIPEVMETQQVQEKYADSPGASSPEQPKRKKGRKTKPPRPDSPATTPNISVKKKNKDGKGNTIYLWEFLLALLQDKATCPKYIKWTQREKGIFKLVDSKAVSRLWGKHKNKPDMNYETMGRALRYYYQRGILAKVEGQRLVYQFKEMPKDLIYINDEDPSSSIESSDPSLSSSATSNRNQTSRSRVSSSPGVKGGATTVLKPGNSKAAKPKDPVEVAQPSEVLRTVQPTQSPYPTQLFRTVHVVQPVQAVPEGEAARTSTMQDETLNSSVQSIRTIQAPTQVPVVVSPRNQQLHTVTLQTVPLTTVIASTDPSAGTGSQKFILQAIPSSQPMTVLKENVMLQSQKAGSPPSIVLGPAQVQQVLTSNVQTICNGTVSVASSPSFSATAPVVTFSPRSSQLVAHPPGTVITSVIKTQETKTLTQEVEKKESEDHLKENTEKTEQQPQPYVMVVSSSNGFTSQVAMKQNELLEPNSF
Chain of ETV1 (P50549 whole entry): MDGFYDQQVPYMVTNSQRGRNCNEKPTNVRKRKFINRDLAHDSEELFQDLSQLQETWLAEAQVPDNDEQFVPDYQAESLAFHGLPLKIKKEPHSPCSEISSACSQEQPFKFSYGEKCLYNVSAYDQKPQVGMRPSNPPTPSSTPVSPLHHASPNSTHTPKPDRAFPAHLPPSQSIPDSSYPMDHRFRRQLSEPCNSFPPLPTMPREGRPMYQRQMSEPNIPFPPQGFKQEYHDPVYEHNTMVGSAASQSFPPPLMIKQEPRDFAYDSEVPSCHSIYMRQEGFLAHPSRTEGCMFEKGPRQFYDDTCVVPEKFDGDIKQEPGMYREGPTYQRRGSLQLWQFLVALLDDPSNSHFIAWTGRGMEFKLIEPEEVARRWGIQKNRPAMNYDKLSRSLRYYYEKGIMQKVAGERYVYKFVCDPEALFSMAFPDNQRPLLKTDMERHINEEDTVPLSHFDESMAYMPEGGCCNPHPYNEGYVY

Sequence	binding signal [1]	binding signal [2]	binding signal [3]	binding signal [4]	binding signal [5]	binding signal [6]	binding signal [7]	binding signal [8]	binding signal [9]	binding signal [10]	binding signal [11]	binding signal [12]	binding signal [13]	binding signal [14]	binding signal [15]	binding signal [16]
CGATGA	1.01 fold enrichment (6-mer frequency, TF over GST control)	1.09 fold enrichment (6-mer frequency, TF over GST control)	1.05 fold enrichment (6-mer frequency, TF over GST control)	1.11 fold enrichment (6-mer frequency, TF over GST control)	1.08 fold enrichment (6-mer frequency, TF over GST control)	1.06 fold enrichment (6-mer frequency, TF over GST control)	1.01 fold enrichment (6-mer frequency, TF over GST control)	1.09 fold enrichment (6-mer frequency, TF over GST control)	1.05 fold enrichment (6-mer frequency, TF over GST control)	1.02 fold enrichment (6-mer frequency, TF over GST control)	1.06 fold enrichment (6-mer frequency, TF over GST control)	1.01 fold enrichment (6-mer frequency, TF over GST control)	–	–	–	–
GAATTG	1.15 fold enrichment (6-mer frequency, TF over GST control)	1.12 fold enrichment (6-mer frequency, TF over GST control)	1.09 fold enrichment (6-mer frequency, TF over GST control)	1.11 fold enrichment (6-mer frequency, TF over GST control)	1.12 fold enrichment (6-mer frequency, TF over GST control)	1.17 fold enrichment (6-mer frequency, TF over GST control)	1.21 fold enrichment (6-mer frequency, TF over GST control)	1.21 fold enrichment (6-mer frequency, TF over GST control)	1.18 fold enrichment (6-mer frequency, TF over GST control)	1.06 fold enrichment (6-mer frequency, TF over GST control)	1.11 fold enrichment (6-mer frequency, TF over GST control)	1.04 fold enrichment (6-mer frequency, TF over GST control)	1.1 fold enrichment (6-mer frequency, TF over GST control)	1.11 fold enrichment (6-mer frequency, TF over GST control)	1.17 fold enrichment (6-mer frequency, TF over GST control)	1.15 fold enrichment (6-mer frequency, TF over GST control)
